Out of some 13,000 compounds screened, about 3,200 (25%) showed an effect of 50% or more. This is one part of the list.
Test system: P. falciparum stage V gametocytes
Set-up: BacTiter-Glo ATP luminescence viability of purified stage V gametocytes in 384-well plates, per cent inhibition versus DMSO
Settings: 48 h, 5 µM; inhibitor

Structure (SMILES) | % Inhibition [%]
O=C1C[C@@H]([S+]([O-])Cc2nccs2)N1CCOCCCCCCc1ccc(Cl)cc1 (stereo partly drawn) [TCMDC-139269] | 27.24
CCC(CC)n1c(C)cc2c3c(N)nc(N)nc3ccc21 [TCMDC-137283] | 15.6
N=C(N)NN=CC(=O)Nc1ccc(Br)cc1 [TCMDC-137562] | -7.978
C=CCc1cc(OC)ccc1OCCCOc1c(C)nc(N)nc1N [TCMDC-131358] | 1.5
Cc1ccc(CCC(C)NCC(O)c2cccc(Cl)c2)cc1 (stereo not drawn) [TCMDC-131436] | 13.72
NCC(=O)NC12CC3CC(CC(C3)C1)C2 [TCMDC-131419] | -2.875
CCC[C@@H](C(=O)NCCc1cccc(OC)c1)N1C(=O)c2c(ccc(OC)c2OC)C1C(=O)Nc1c(C)cccc1C (stereo partly drawn) [TCMDC-141135] | 18.96
COc1ccc(CCNCCCCCNCCCc2ccc(Cl)cc2)cc1OC [TCMDC-131278] | 107.5
CCCNC(=O)c1cncc(-c2ccc(CNC(CC)c3ccccc3)cc2)c1 (stereo not drawn) [TCMDC-134238] | -1.576
CCc1c(CCNCCCCCCNCCc2ccccc2)ccc(OC)c1OC [TCMDC-132063] | 92.32
CN(CCc1ccccc1)c1ncc(-c2cccc(CNCCC3CCCN3C)c2)cn1 (stereo not drawn) [TCMDC-133143] | 92.22
NC1CCN(c2nc(NCCc3ccc(O)cc3)nc(NCc3ccccc3-c3ccc(C(F)(F)F)cc3)n2)CC1 [TCMDC-133442] | 32.82
CCOc1cc(Cc2cnc(N)nc2N)cc(OCC)c1O [TCMDC-137181] | 40.77
NC(N)=NN=Cc1ccccc1OCc1ccccc1Cl [TCMDC-124250] | 59.45
COc1cc2nc(NCCC(C)C)n3nc(-c4ccccc4)nc3c2cc1OC [TCMDC-124451] | -18.82
COc1ccc(N2CCN(CCCNC(=O)c3ccc(NC(=O)c4cc(Cl)cc(Cl)c4)cc3)CC2)c(OC)c1 [TCMDC-138244] | -9.881
COc1ccc(C(=O)COc2cccc(/C=C/C(=O)O)c2)cc1OC [TCMDC-137318] | -6.983
CCOc1ccc(-c2nonc2NC(=O)c2ccco2)cc1OCC [TCMDC-125197] | 3.347

Structure (SMILES) | % Inhibition [%]
c1ccc(CN2CCC(NCc3ccc(-c4cncc5ccccc45)cc3)CC2)cc1 [TCMDC-134153] | 14.12
COc1ccc(CNC2CCN(C)CC2)cc1-c1ccc(OC)c(S(=O)(=O)NCc2ccccc2)c1 [TCMDC-132249] | 105.1
Cc1cc(C(F)(F)F)cc(-n2ncc(-c3ccc(C(=O)NCc4ccccc4N)cc3)c2N)n1 [TCMDC-136658] | -13.23
CN1CCN(CCCCCCNc2c3ccccc3nc3ccccc23)CC1 [TCMDC-137542] | 98.34
O=C(Nc1ccon1)c1cc(-c2cccnc2)nc2ccc(Cl)cc12 [TCMDC-124360] | -4.584
Cc1cc(CN2CC[C@H](NC(=O)c3ccc(Cl)c(Cl)c3)C2)ccc1OC1CCN(C)C1 (stereo partly drawn) [TCMDC-140281] | 32.63
CCOc1ccc(C(=O)N2CCOC(CCN3CCC4(CCc5ccccc54)CC3)(c3ccc(Cl)c(Cl)c3)C2)cc1 (stereo not drawn) [TCMDC-135339] | -28.45
CCN(CCC1(c2ccc(Cl)c(Cl)c2)CN(C(=O)c2cc(OC)c(OC)c(OC)c2)CCO1)C1CC2c3ccccc3CC21 (stereo not drawn) [TCMDC-135570] | -88.52
Cc1cccc(C=NNc2cc(C)nc3ccc(F)cc23)n1 [TCMDC-142019] | -41.63
CC(C)NCc1ccc(-c2ccc(CN3CCCC(c4ccccc4)C3)cc2)c(C(=O)NCC2CCCCC2)c1 (stereo not drawn) [TCMDC-134699] | 33.35
N=c1n(CCN2CCCCC2)c2ccccc2n1CC(O)c1cccc(Br)c1 (stereo not drawn) [TCMDC-125140] | 60.98
COc1ccc2nccc([C@@H](O)CN3CCC(c4cc(-c5ccc(Cl)cc5)n[nH]4)CC3)c2n1 [TCMDC-141436] | 81.16
c1ccc(-c2ccc3c(Nc4ccc5[nH]ncc5c4)ccnc3c2)nc1 [TCMDC-138199] | 108.3
COc1ccc(-c2cccc(NC(=O)c3ccc(Cl)cc3)c2)cc1CNC(C)C [TCMDC-132603] | 87.48
CC(CC(=O)NCC1(c2ccc(F)cc2Cl)CCOCC1)C(=O)c1ccc(Cl)cc1 (stereo not drawn) [TCMDC-134256] | 68.04
CC(C)CNC(=O)c1cncc(-c2ccc(CN(C)C3CCN(C)CC3)cc2)c1 [TCMDC-134235] | 31.51
COc1cc(Cc2c(C)nc3nc(N)nc(N)c3c2C)c(Br)c(OC)c1OC [TCMDC-137644] | 1.652
CC(C)c1sc(N2CCN(C)CC2)nc1C(=O)NCCc1ccc(Cl)c(Cl)c1 [TCMDC-134295] | 11.7
